The source of these data is PubChem BioAssay.

Experiment [1] is described as follows: binders of probe aFSTL3 on microarray, primary screen, stem cell growth factor project, biochemical, small-molecule microarray, fluorescence 635/667 (AID 1064).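 Also: measures binding of the biotinylated anti-FSTL3 antibody to printed compounds.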 As to conditions: higher = more signal.
Experiment [2] in a line: binders from COS7 lysate, DM2A8 probe, primary screen, torsin A project, cell lysate, small-molecule microarray, fluorescence 635/667 (AID 1065). As to conditions: higher = more signal, COS7 lysate expressing mutant human TOR1A.
Experiment [3] is described as follows: binders of probe aFGF2 on microarray, primary screen, stem cell growth factor project, biochemical, small-molecule microarray, fluorescence 635/667 (AID 1067).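 Also: measures binding of biotinylated aFGF2 protein to printed compounds on slides; z-score merges feature fluorescence and signal-to-noise across triplicate slides.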 As to conditions: higher = more signal.
The nature of experiment [4]: binders of probe aFGF10 on microarray, primary screen, stem cell growth factor project, biochemical, small-molecule microarray, fluorescence 635/667 (AID 1071).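 Also: score merges 667 nm spot intensity and signal to noise from triplicate slides.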 As to conditions: higher = more signal.
The target of experiment [5] is Neurogenic locus notch homolog protein 2 (Homo sapiens) (UniProt Q04721). Briefly: Notch2 binders on small-molecule microarrays, primary screen, biochemical, small-molecule microarray, 635 nm fluorescence, stem cell growth factors (AID 1073). To be noted: Notch2 binding, higher = more signal.
Experiment [6] addresses Pro-neuregulin-1, membrane-bound isoform (Homo sapiens) (UniProt Q02297). Kind of experiment: NRG1 binders on small-molecule microarrays, primary screen, psychiatric disease protein project, biochemical, small-molecule microarray, fluorescence 635/667 (AID 1075).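 Also: score combines 667 nm spot fluorescence with signal to noise.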 As to conditions: NRG1 binding, 635 nm fluorescence, higher = more signal.
Experiment [7] has as its system Neuregulin-1 EGF-like domain. Briefly: binders of neuregulin-1 EGF-like domain, primary screen, biochemical, small-molecule microarray, 635 nm fluorescence (AID 1081).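 Also: binding of the protein to compounds printed on small-molecule microarray slides.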 To be noted: small-molecule microarray binding, higher = more signal.
The nature of experiment [8]: FRG1 promoter luciferase signal modulators, primary screen, FRG1 inhibition for FSHD, cell-based, C2C12 myotubes, firefly/Renilla luciferase, luminescence (AID 1084). As to conditions: higher = more signal, called active from +8 up or from −8 down.
Experiment [9] is described as follows: binders of probe aFST on microarray, primary screen, stem cell growth factor project, biochemical, small-molecule microarray, fluorescence 635/667 (AID 1086).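 Also: score merges 667 nm fluorescence with signal-to-noise of each printed compound spot.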 As to conditions: higher = more signal.
The nature of experiment [10]: binders of probe aHhip on microarray, primary screen, stem cell growth factor project, biochemical, small-molecule microarray, fluorescence 635/667 (AID 1087).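 Also: score merges spot fluorescence at 667nm with spot signal to noise ratio.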 As to conditions: higher = more signal.
Experiment [11] concerns PRMT1 (protein arginine N-methyltransferase 1). Kind of experiment: PRMT1 binders on small-molecule microarrays, primary screen, biochemical, small-molecule microarray, 635 nm fluorescence (AID 1088).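 Also: binding of Prmt1 protein to compounds spotted on small-molecule microarray slides.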 As to conditions: small-molecule microarray binding, higher = more signal.
Experiment [12] in a line: yeast growth modulation, basal conditions, primary screen, YJM789 clinical isolate, OD600, 24 h (AID 1089).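 Also: growth of clinical yeast isolate S. cerevisiae YJM 789 seeded 1000 cells per well; test concentration not given here.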 To be noted: S. cerevisiae YJM789 growth, higher = more signal, called active from +8 up or from −8 down.
Experiment [13] is described as follows: fission yeast growth modulation, primary screen, strain 972, OD600, 24 h, no modulator (AID 1090).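 Also: basal condition with compound alone and no growth modifier present; test concentration not given here.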 As to conditions: S. pombe 972 growth, higher = more signal, called active from +8 up or from −8 down.
Experiment [14] can be described thus: S. cerevisiae growth modulation with rapamycin, primary screen, strain BY4716, OD600, 96 h (AID 1091). Also: test concentration not given here. To be noted: higher = more signal, called active from +8 up or from −8 down.
Experiment [15] deals with Torsin-1A-interacting protein 2 (Homo sapiens) (UniProt Q8NFQ8). Briefly: LULL1 binders on small-molecule microarray, primary screen, cell lysate, human LULL1 lysate, 635/667 nm fluorescence (AID 1092).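 Also: probe is lysate of COS7 cells overexpressing human LULL1; score merges per-feature 667 nm fluorescence with signal-to-noise.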 To be noted: hLULL1 lysate binding, 635 nm fluorescence, higher = more signal.
Sequence of Torsin-1A-interacting protein 2 (Homo sapiens) (Q8NFQ8 whole entry, looked up): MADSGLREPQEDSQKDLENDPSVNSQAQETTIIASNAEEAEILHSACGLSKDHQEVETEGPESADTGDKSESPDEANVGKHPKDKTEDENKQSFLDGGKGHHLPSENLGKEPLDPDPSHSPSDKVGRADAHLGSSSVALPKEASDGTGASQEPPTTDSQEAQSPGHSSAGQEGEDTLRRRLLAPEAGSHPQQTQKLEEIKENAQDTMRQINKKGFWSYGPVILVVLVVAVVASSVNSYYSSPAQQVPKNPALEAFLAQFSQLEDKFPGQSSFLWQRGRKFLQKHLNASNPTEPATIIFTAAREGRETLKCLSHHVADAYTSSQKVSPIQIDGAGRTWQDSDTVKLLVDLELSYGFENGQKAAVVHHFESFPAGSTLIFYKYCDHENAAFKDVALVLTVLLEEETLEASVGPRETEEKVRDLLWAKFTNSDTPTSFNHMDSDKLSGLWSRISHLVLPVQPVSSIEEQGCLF
A short description of experiment [16]: E. coli growth modulation, two-sided OD650, primary screen, E. coli filamentation project, strain DRC41, 24 h (AID 1093).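 Also: MC1000 strain lacking acrAB efflux and sulA so SOS filamentation is blocked; test concentration not given here.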 As to conditions: OD650, 24 h, higher = more signal, called active from +8 up or from −8 down.
A short description of experiment [17]: small-molecule microarray binders of probe aLefty2, primary screen, biochemical, biotinylated probe, 635/667 nm fluorescence (AID 1094).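 Also: score merges spot fluorescence near 667 nm with spot signal-to-noise ratio.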 As to conditions: higher = more signal.
Experiment [18] deals with Noggin (protein binding on small-molecule microarray). Briefly: Noggin binders on small-molecule microarray, primary screen, biochemical, 635/667 nm fluorescence (AID 1095).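 Also: score merges 667 nm feature fluorescence with signal to noise over triplicate slides.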 As to conditions: 635 nm fluorescence, higher = more signal.
For experiment [19], the target named is Neurogenic locus notch homolog protein 3 (Homo sapiens) (UniProt Q9UM47). Briefly: NOTCH3 binders on small-molecule microarray, primary screen, biochemical, 635/667 nm fluorescence (AID 1096). To be noted: NOTCH3 binding, 635 nm fluorescence, higher = more signal.
Sequence of Neurogenic locus notch homolog protein 3 (Homo sapiens) (Q9UM47 whole entry, looked up): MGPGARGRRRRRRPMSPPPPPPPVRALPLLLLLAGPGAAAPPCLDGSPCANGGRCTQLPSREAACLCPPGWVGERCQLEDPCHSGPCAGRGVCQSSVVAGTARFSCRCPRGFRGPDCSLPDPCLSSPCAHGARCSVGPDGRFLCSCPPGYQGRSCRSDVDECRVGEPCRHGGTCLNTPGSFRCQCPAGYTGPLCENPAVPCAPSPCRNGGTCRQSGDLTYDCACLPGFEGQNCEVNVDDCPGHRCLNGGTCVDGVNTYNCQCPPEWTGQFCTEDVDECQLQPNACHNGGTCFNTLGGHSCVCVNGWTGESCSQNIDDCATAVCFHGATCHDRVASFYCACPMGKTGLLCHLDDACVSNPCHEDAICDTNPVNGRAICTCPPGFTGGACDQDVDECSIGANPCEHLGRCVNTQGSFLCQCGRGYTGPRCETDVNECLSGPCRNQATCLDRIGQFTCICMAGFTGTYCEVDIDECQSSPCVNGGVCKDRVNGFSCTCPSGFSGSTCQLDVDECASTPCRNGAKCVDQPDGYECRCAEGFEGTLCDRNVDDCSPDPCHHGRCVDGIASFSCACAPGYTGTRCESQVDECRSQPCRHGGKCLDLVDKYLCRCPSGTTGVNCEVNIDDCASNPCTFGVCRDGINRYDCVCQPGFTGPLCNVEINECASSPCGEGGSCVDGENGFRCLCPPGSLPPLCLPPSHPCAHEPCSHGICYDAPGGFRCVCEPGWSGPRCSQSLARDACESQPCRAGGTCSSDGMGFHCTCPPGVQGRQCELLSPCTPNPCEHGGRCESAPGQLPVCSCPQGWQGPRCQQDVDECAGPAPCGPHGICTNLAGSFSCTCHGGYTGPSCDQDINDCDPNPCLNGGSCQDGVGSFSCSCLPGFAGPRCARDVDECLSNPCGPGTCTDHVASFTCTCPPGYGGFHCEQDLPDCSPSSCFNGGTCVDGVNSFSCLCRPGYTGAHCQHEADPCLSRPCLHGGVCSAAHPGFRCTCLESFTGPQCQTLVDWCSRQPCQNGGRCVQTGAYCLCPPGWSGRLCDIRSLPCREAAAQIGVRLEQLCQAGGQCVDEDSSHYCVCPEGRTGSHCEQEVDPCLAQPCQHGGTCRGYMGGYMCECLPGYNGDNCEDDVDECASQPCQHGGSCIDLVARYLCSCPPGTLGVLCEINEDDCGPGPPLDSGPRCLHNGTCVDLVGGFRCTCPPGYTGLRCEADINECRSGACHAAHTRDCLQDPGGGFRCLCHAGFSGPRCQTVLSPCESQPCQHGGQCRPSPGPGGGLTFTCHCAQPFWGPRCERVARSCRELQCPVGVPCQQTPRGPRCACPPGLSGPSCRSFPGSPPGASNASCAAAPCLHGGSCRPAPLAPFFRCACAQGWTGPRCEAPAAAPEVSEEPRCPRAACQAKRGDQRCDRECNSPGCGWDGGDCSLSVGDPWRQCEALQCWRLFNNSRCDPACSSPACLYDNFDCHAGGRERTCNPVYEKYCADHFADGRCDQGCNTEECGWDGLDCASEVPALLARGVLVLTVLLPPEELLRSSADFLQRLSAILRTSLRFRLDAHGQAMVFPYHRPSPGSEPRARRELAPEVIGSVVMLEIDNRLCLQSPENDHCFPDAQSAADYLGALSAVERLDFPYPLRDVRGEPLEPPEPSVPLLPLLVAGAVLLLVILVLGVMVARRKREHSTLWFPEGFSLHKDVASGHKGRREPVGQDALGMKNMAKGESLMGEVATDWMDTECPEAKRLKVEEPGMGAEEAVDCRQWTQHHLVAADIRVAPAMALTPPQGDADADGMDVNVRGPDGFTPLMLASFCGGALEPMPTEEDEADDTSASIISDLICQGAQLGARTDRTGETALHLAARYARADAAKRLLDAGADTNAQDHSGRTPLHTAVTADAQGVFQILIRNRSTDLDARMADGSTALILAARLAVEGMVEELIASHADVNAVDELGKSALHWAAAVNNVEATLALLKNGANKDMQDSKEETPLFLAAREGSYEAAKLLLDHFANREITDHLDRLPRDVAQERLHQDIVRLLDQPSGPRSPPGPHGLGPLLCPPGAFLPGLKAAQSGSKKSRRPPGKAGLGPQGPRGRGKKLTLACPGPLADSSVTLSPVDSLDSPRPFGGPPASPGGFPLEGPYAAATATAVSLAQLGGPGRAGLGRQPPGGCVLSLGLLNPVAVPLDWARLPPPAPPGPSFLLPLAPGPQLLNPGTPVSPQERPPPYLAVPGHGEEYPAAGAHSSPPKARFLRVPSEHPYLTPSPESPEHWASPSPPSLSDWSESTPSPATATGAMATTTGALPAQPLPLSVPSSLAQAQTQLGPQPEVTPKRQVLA
Experiment [20] in a line: small-molecule microarray binders of probe aEGFR, primary screen, biochemical, biotinylated probe, 635/667 nm fluorescence (AID 1097).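 Also: probe is a biotinylated anti-EGFR antibody binding compounds printed on slides; score combines fluorescence near 667 nm and signal to noise of each spot.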 As to conditions: higher = more signal.

Structures are written as SMILES. Activity calls are given as the source filed them.

Sequence of Pro-neuregulin-1, membrane-bound isoform (Homo sapiens) (Q02297 whole entry, looked up, the tested form may be a part, canonical isoform): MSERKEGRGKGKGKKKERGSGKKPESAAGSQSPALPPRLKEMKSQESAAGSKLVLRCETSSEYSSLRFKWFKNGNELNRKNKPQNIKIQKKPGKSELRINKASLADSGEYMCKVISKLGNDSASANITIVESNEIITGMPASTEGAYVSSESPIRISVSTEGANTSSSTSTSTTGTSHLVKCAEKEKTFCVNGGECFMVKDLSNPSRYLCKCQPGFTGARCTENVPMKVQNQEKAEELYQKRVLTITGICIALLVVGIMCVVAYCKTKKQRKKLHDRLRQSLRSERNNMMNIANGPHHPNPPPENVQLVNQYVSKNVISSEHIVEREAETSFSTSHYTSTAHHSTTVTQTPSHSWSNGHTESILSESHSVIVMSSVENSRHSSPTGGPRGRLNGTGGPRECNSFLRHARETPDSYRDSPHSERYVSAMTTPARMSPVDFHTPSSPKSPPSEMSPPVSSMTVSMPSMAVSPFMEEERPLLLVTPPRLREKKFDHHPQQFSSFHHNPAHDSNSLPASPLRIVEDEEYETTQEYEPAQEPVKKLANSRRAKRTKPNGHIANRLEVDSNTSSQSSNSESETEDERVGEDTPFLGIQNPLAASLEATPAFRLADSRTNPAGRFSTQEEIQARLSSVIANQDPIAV

With `C=CCNC(=O)[C@H]1[C@@H]2C(=O)O[C@@H](c3ccccc3)[C@@H](c3ccccc3)N2[C@@H](c2ccc(O)cc2)[C@]12C(=O)Nc1ccc(C#Cc3ccc(OC)cc3)cc12`, the composite z-score is -0.523 in experiment [1]; 0.396 in experiment [2]; -0.0158 in [3]; 0.357 in experiment [4]; 1.27 in experiment [5]; 0.384 in experiment [6]. The composite z-score in [7] stood at 1.07; in [9] it was 0.786; in experiment [10], 0.473; in experiment [11], 1.49; in experiment [15], 2.86; in [17], 0.369. The values for the composite z-score in [18], in experiment [19] and in [20] were 0.41, 1.12 and 0.469, respectively. The z-score in [8] was 0.0523 (inactive); in [12], -0.209 (inactive); in [13], 1.14 (inactive); in experiment [14], 0.832 (inactive); in experiment [16], -0.451 (inactive).
Turning to `O=c1cccc(-c2cccc3ccccc23)o1`, the composite z-score was 0.745 in experiment [1]; -0.378 in [2]; -0.0316 in experiment [3]; -0.413 in experiment [4]; -0.0766 in experiment [5]; -0.159 in experiment [6]. Moreover, the composite z-score in [7] was 0.75; in [9], 0.0143; in experiment [10], 0.0053; in [11] it was -0.106; in experiment [15] it was 0.877; in experiment [17], 0.303. In addition, the values for the composite z-score in [18], in experiment [19] and in [20] were -0.364, -0.107 and -0.2, respectively. Moreover, the z-score was 3.63 (inactive) in experiment [8]; -5.22 (inactive) in [12]; -13.3 (active) in experiment [13]; 4.08 (inactive) in experiment [14]; 1.48 (inactive) in experiment [16].
`C[C@]1(C(=O)NCC(F)(F)F)c2ccccc2C(=O)N(Cc2cc(F)cc(C(F)(F)F)c2)[C@H]1c1ccc(CO)cc1`: the composite z-score in experiment [1] is -0.599; in [2], 0.553; in [3], 0.274; in experiment [4] it was 0.0438; in experiment [5], -0.94; in [6], 1.74. In addition, the composite z-score is 0.623 in [7]; -0.409 in experiment [9]; 2.14 in experiment [10]; 1.38 in experiment [11]; 2.67 in [15]; 0.341 in experiment [17]. The composite z-score in experiment [18] is -0.16; in experiment [19], -0.255; in experiment [20] it was 0.52. In addition, the z-score in experiment [8] was -0.763 (inactive); in experiment [12], 0.49 (inactive); in experiment [13], -0.936 (inactive); in [14], -0.563 (inactive); in experiment [16], -0.951 (inactive).
Take `CC(C)CNC(=O)[C@@]1(C)c2ccccc2C(=O)N(C(C)C)[C@H]1c1ccc(CO)cc1`: the composite z-score is 0.095 in [1]; -0.456 in experiment [2]; -0.0803 in experiment [3]; -0.435 in experiment [4]; -1.78 in [5]; 0.0276 in [6]. Moreover, the composite z-score is -0.266 in [7]; -0.37 in experiment [9]; 0.0424 in experiment [10]; -1.32 in experiment [11]; 1.16 in experiment [15]; 0.44 in [17]. Besides, the composite z-score in experiment [18] is -0.933; in experiment [19], -2.11; in experiment [20], 0.0744. In addition, the z-score in [8] was 0.0705 (inactive); in experiment [12], 0.0968 (inactive); in experiment [13] it was 0.481 (inactive); in [14], 0.0297 (inactive); in experiment [16], -0.0935 (inactive).
In the case of `NC(=O)[C@]1(Cc2ccccc2)N=C(c2ccc(OCCCO)cc2)O[C@@H]1c1ccccc1`, the composite z-score in experiment [1] is 0.207; in [2], -0.911; in experiment [3] it was 0.0121; in experiment [4], 0.161; in [5] it was 1.15; in experiment [6], 1.59. Also, the composite z-score in experiment [7] was 1.12; in experiment [9] it was 0.503; in [10], -0.214; in experiment [11], 0.588; in [15], 3.54; in experiment [17] it was 0.0781. The composite z-score in [18] was -0.165; in experiment [19], 0.658; in experiment [20], 0.0182. Besides, the z-score in [8] is -0.573 (inactive); in [12], -0.94 (inactive); in experiment [13], -1.17 (inactive); in experiment [14], -0.314 (inactive); in experiment [16] it was -0.351 (inactive).
